The list is not random: actives were taken first. Their share in the collection is about 4.5%.
Jurkat NFkB inh – lowers PMA/ionomycin-induced NF-kB signal in Jurkat cells; inhibition, % at 4 µM; actives 0.53% (n = 330,000); PMA/ionomycin-induced NF-kB luciferase reporter, luminescence; in the data active means inhibition above about 50%
Mdm2-MdmX inh – inhibitors of human Mdm2/MdmX interaction | inhibition, % at 8 µM | AID 485346 | actives 3% (n = 330,000) | SaOS-2 split-luciferase Mdm2/MdmX complementation, luminescence | O15151+Q00987;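 active means inhibition of at least 50% at 8 µM in the primary screen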
CSC inhib – blocks cancer stem cells; cancer stem cell-like cells viability, luminescence; inhibition, % at 7.5 µM; actives 1.1% (n = 300,000); AID 2717; in the data active means inhibition above about 75%; tested in HMLE shEcad cells
697 NFkB inh – inhibitors of the PMA/ionomycin-induced NF-kB reporter in 697 B cells | 697 B-cell NF-kB luciferase reporter, 16 h | inhibition, % at 4 µM | actives 0.33% (n = 330,000) | AID 435022; in the data active means inhibition above about 35%
Beta cell apopt – blocks beta cell apoptosis; INS-1E cytokine-induced death, ATP luminescence, 48 h; percent of positive-control rescue, neutral wells zero; AID 435005; protection from apoptosis, % (no concentration beside the values); actives 0.8% (n = 300,000);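 active means Every replicate reaches about 75%, or at least half do and their mean reaches it too, limit read from the data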;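 further: 0% = cytokine-treated negative control wells and 100% = positive control rescue; higher means more ATP so stronger rescue from cytokine killing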
Gli-Sufu antag – Gli-Sufu pathway antagonism; Sufu-KO-LIGHT fibroblasts, Gli luciferase reporter luminescence; inhibition, % at 5 µM; actives 0.74% (n = 340,000); AID 588413;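 active means inhibition above about 55%, limit read from the data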;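 further: 0% = DMSO-treated cells and 100% = wells with medium but no cells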
Mdm2 MdmX conf – confirmation of human Mdm2/MdmX interaction inhibitors | inhibition, % at 8 µM | actives 55% (n = 10,000) | Mdm2-MdmX binding, luminescent assay | shares compounds with Mdm2-MdmX inh; in the data active means inhibition above about 40%
FLuc counter – inhibits full-length luciferase, flagging false Mdm2/MdmX hits. shares compounds with Mdm2-MdmX inh. SaOS-2 full-length luciferase counterscreen, luminescence. inhibition, % at 8 µM. actives 77% (n = 6,200). AID 504607;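 active means mean inhibition at 8 µM reaching about 37%, which flags the compound as non-specific, limit read from the data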;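 further: p53-null SaOS-2 cells with luciferase driven by a doxycycline-inducible promoter; compound on cells about two nights before reading with doxycycline added after day one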
An asterisk follows results filed as active; ? = inconclusive; . = no result given.

SMILES | Jurkat NFkB inh | Mdm2-MdmX inh | CSC inhib | 697 NFkB inh | Beta cell apopt | Gli-Sufu antag | Mdm2 MdmX conf | others
CC(=O)O[C@@H]1/C=C/[C@](C)(O)C[C@@H](C)C/C=C/[C@H]2[C@H](O)C(C)=C(C)[C@H]3[C@H](Cc4ccccc4)NC(=O)[C@@]123 | -6 | 72* | 4 | 29 | 8 | 23 | 74* | FLuc counter=49*
COC(=O)C1=C(c2ccc(F)cc2F)C[C@@H]2CC[C@H]1N2C(=O)NCCOc1ccc(OC)cc1 | -18 | 13 | 6 | -10 | -1 | 0 | .
CCCCn1c(=O)c(C(=O)NCc2ccccc2)c(O)c2ccccc21 | -9 | 18 | ? | -3 | 23 | 4 | .
CC1Oc2cc3c(-c4c(O)cc(O)c5c(O)c6c(cc45)OC(C)C(C)C6=O)c(O)cc(O)c3c(O)c2C(=O)C1C (stereo not drawn) | 1 | 89* | -3 | -3 | 109* | 68* | 73* | FLuc counter=22
O=C(CN1CCN(C(=O)COc2cccc(F)c2)CC1)Nc1ccc(Cl)c(C(F)(F)F)c1 | -2 | 22 | . | -20 | 3 | 3 | .
CCCCCCCCn1sccc1=O | -3 | 80* | 60 | 11 | 2 | 33 | -2
COc1ccc(-c2cc(-c3ccccc3)[n+](C)c(-c3ccccc3)c2)cc1 | 42 | 55* | -12 | -8 | 109* | 44 | 36 | FLuc counter=52*
NC(N)=Nc1ccc2[nH]c3c(c2c1)C[C@@]1(O)[C@H]2Cc4ccc(O)c5c4[C@@]1(CCN2CC1CC1)C3O5 (stereo partly drawn) | 5 | 11 | . | 18 | . | -12 | .
O=C1CC2OCC=C3CN4CCC56c7cc([N+](=O)[O-])ccc7N1C5C2C3CC46 (stereo not drawn) | -4 | 21 | -10 | -12 | -5 | 12 | .
Brc1ccc2[nH]cc(C=NN3CCCCCC3)c2c1 | . | . | . | . | . | 4 | .
Cc1ccc(C(=O)N[C@@H](C)CN2C3=NC[C@@H](Cc4ccccc4)N3C[C@H]2Cc2ccc(O)cc2)cc1Br | 7 | 69* | 23 | 7 | 6 | -9 | 33
CC(C)CNC(=O)c1c(N)n(Cc2ccc3c(c2)OCO3)c2nc3ccccc3nc12 | -8 | 61* | 69 | -9 | -11 | 7 | 15
C[C@]12CCC3C(CC[C@H]4C[C@@H](O)CC[C@]34C)C1C[C@@H](Br)[C@H]2O (stereo partly drawn) | 1 | -7 | -6 | -7 | 2 | . | .
Cc1ccc2c(c1)C1CN(C)CCC1N2C(=O)Nc1cccc(C(F)(F)F)c1 (stereo not drawn) | 18 | 55* | -6 | 26 | 0 | 7 | 37 | FLuc counter=65*
CC(CC(C)(C)N1CC1)=NNC(=O)Nc1cccc2ccccc12 | . | . | . | . | . | 9 | .
c1ccc(C(c2ccccc2)c2ccncc2)cc1 | . | . | . | . | . | 31 | .
CC1(O)CCN2C(=O)CCc3cccc1c32 (stereo not drawn) | -7 | 21 | . | -6 | -24 | 23 | .
CS(=O)(=O)CCN1CC2CCCC(C2)C1 | . | . | . | . | . | 5 | .
Cc1ccc2c(c1)C1CN(C)CCC1N2C(=O)c1ccc(Br)o1 (stereo not drawn) | -8 | 17 | 1 | 8 | 3 | -17 | .
CC(C)N(C(=O)CCl)c1ccccc1 | . | . | . | . | . | -26 | .
COC(=O)c1ccc(NC(=O)CSc2nc3ccc(N4C(=O)C5C6C=CC(C6)C5C4=O)cc3s2)cc1 (stereo not drawn) | 3 | 69* | 32 | -21 | 5 | 18 | 23
CCCCn1c(=O)c(C(=O)Nc2ccccc2S(N)(=O)=O)c(O)c2ccccc21 | -10 | 52* | 41 | -15 | 3 | -2 | 48* | FLuc counter=40*
Cc1ccc(CNCCc2ccccc2F)cc1 | 4 | 3 | -1 | -21 | -1 | 8 | .
COc1ccc2c(c1OC)CN1CCc3cc4c(cc3C1C2)OCO4 (stereo not drawn) | 6 | 14 | -4 | -26 | 46 | . | .
O=S(=O)(O)C(=Cc1ccccc1)c1ccccc1 (tested in a mixture with another compound) | . | . | . | . | . | 4 | .
SMILES | Jurkat NFkB inh | Mdm2-MdmX inh | CSC inhib | 697 NFkB inh | Beta cell apopt | Gli-Sufu antag | Mdm2 MdmX conf | others
O=C1NC(=O)C(=Cc2ccc(-c3ccc(Cl)cc3)o2)C(=O)N1 | 5 | 53* | 47 | -34 | 4 | -8 | 6
CCN(CC)c1ccc(CNCCc2ccccc2F)cc1 | 15 | 54* | 48 | -1 | 6 | 10 | 48* | FLuc counter=61*
COc1ccc(NC(=O)c2cn(CCC#N)nc2-c2cccc([N+](=O)[O-])c2)cc1 | 8 | -21 | -6 | 31 | 0 | 5 | .
COC(=O)C1=C(c2ccc(F)cc2OCc2ccccc2)C[C@@H]2CC[C@H]1N2C(=O)NCCCc1ccccc1 | 5 | 30 | 18 | -5 | -2 | 17 | .
CC(C)CCNC(=O)c1c(N)n(Cc2ccc3c(c2)OCO3)c2nc3ccccc3nc12 | -7 | 24 | 29 | 4 | -7 | 0 | .
c1ccc2c(c1)Sc1ccccc1N2CC1CN2CCC1CC2 (stereo not drawn) | 8 | 75* | 10 | -29 | -2 | 2 | 44* | FLuc counter=84*
CCCCCn1c(=O)c(C(=O)Nc2cnccn2)c(O)c2ccccc21 | 10 | 52* | 0 | -16 | 73 | 63* | 48* | FLuc counter=51*
OC(c1cccc(Cl)c1)(c1cccc(Cl)c1)C1CN2CCC1CC2 (stereo not drawn) | 33 | 74* | -19 | 20 | 6 | 14 | 59* | FLuc counter=56*
COc1ccc(-c2nc3ccccc3c(=O)n2-c2ccc(OC)cc2)cc1 | 0 | -8 | -11 | 14 | 0 | 8 | .
Clc1ccc2c(c1)C(OC1CN3CCC1CC3)c1ccccc1CS2 (stereo not drawn) | 19 | 64* | 12 | 11 | -22 | 14 | 39 | FLuc counter=61*
COC(=O)C1=C(C)NC(C)=C(C(=O)OC)C1c1ccccc1[N+](=O)[O-] | 11 | 97* | 8 | -3 | . | . | 53* | FLuc counter=28
COc1ccc(Oc2cc(NC(=O)c3nn(C)cc3[N+](=O)[O-])cc([N+](=O)[O-])c2)cc1 | 9 | 76* | . | 32 | 2 | -3 | 96* | FLuc counter=46*
CCOC(=O)C1(c2ccccc2)CCN(CCC(=O)Nc2ccc(C(=O)OC)cc2)CC1 | -8 | 17 | . | -6 | -2 | 4 | .

Screening data (PubChem)
